Source: PubChem BioAssay (NCATS)
Results filed as inconclusive are left out. Unless noted, the call rests on the fitted dose curve; in most records, active means well fitted curve in either direction with a large enough effect (not every such curve was filed as active); inconclusive means small, poorly fitted or top-dose-only effect, or another doubt; inactive means flat fitted curve, though single readings scatter.

What was measured:
[1] = AP1 Signaling Pathway (AID 357); conditions: ME-180 AP-1-bla reporter, EGF-induced, beta-lactamase ratio, 5 h; at 17.2 µM (top of the series) unless noted; further: on the % scale 0 is the no-effect control and ±100 the full control effect
Method in brief: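 ME-180 cells with beta-lactamase reporter under AP-1 response element, stimulated with EC50 EGF; compounds tested in titration series, 5 h at 37 °C. CCF4 substrate added 2.5 h at room temperature; 460/530 nm emission ratio gave %activity and AC50.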

[2] = NFAT Signaling Pathway (AID 444); conditions: Jurkat NFAT-bla M1, carbachol, beta-lactamase ratio, 5 h; at 17.2 µM (top of the series) unless noted;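 further: carbachol stimulus at about its EC50 of 1 µM final; on the % scale 0 is the no-effect control and ±100 the full control effect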
Method in brief: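 Read-out: CCF4 FRET ratio (460 nm/530 nm) after 1 h RT dye loading, used for %activity and AC50 from titration series. Cells: Jurkat NFAT-β-lactamase/M1 line, treated with compound plus 1 uM carbachol for 5 h, 37 °C.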

[3] = Stat Signaling Pathway (AID 446); conditions: ME-180 SIE beta-lactamase reporter, IL-6 stimulated, 5 h; at 17.2 µM (top of the series) unless noted;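 further: ME-180 cervical cancer cells given 40 pM IL-6 alongside compound; SIE-controlled beta-lactamase reporter measured as 460/530 nm FRET emission ratio; on the % scale 0 is the no-effect control and ±100 the full control effect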
Method in brief: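 ME-180 SIE-bla cells; overnight plating; cpd + IL-6 40 pM, 5 h, 37 C; LiveBLAzer 2.5 h RT; 460/530 nm emission ratio. Normalized to 300 pM IL-6 and 125 nM JAK inhibitor controls.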

[4] = target: Glucocorticoid receptor (Homo sapiens) (UniProt P04150); experiment: GR-GFP Redistribution (AID 450;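 active means compounds whose dose series gives a full or clear partial fitted curve of increased nuclear translocation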; further: potency means the concentration at half of the fitted maximal effect)
Chain of Glucocorticoid receptor (Homo sapiens) (P04150 whole entry, looked up): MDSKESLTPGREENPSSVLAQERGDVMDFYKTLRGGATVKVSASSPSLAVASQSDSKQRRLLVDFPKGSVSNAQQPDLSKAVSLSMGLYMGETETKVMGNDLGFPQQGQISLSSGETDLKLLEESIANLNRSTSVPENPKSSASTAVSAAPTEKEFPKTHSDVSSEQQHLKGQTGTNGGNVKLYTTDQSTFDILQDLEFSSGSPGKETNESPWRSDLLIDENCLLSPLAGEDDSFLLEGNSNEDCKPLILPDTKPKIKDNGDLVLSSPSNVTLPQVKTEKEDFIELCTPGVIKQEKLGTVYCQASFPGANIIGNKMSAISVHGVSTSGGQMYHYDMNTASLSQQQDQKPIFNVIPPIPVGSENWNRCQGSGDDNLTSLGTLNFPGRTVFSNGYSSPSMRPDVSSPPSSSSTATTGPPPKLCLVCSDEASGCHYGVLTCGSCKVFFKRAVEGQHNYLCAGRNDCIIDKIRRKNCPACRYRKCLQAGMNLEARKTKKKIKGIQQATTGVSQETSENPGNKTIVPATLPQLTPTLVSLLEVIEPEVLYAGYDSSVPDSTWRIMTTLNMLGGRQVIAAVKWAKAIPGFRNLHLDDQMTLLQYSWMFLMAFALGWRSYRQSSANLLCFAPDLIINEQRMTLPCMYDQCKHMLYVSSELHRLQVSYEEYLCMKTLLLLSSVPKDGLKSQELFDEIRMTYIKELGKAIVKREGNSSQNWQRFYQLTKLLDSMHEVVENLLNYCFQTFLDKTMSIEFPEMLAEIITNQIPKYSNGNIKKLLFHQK

COCc1n[nH]c(=S)n1-c1cccc2ccccc12
inactive: activity change, negative = inhibition [1] -1.13% | activity change, negative = inhibition [2] 1.36% | activity, negative = inhibition [3] 0.355% | Potency [4] > 20.6 µM

ONC(=Nc1ccccc1)C(=Nc1ccccc1)NO
inactive: activity change, negative = inhibition [1] 4.05% | activity change, negative = inhibition [2] 9.94% | activity, negative = inhibition [3] -0.28% | Potency [4] > 20.6 µM

O=C(Nc1ccccc1C(=O)NCCCn1ccnc1)c1ccccc1
inactive: activity change, negative = inhibition [1] 1.7% | activity change, negative = inhibition [2] 5.76% | activity, negative = inhibition [3] 3.12% | Potency [4] > 20.6 µM

COC(=O)C1=C(C)N=C2SC(C)C(=O)N2C1c1cccs1 (configuration not stated)
inactive: activity change, negative = inhibition [1] -11.1% | activity change, negative = inhibition [2] -9.72% | activity, negative = inhibition [3] -9.23% | Potency [4] > 20.6 µM

C=CCN(C)CCCNC(=O)/C=N/O
inactive: activity change, negative = inhibition [1] -0.81% | activity change, negative = inhibition [2] 2.2% | activity, negative = inhibition [3] 3.74% | Potency [4] > 20.6 µM

O=C(O)CC(C(=O)OCCOc1ccccc1)N1CCOCC1 (configuration not stated)
inactive: activity change, negative = inhibition [1] -4.83% | activity change, negative = inhibition [2] -6.82% | activity, negative = inhibition [3] -1.47% | Potency [4] > 20.6 µM

COc1cc(C)nc(Oc2ccc(=O)[nH]n2)n1
inactive: activity change, negative = inhibition [1] 16.4% | activity change, negative = inhibition [2] -26.6% | activity, negative = inhibition [3] 13.6% | Potency [4] > 20.6 µM

COc1ccc(OC(=O)c2cc3ccccc3o2)cc1
inactive: activity change, negative = inhibition [1] 1.41% | activity change, negative = inhibition [2] -19.7% | activity, negative = inhibition [3] 10.1% | Potency [4] > 20.6 µM

CCOC(=O)CSc1nc(NC#N)nc(N(CC)CC)n1
inactive: activity change, negative = inhibition [1] 8.62% | activity change, negative = inhibition [2] -5.47% | activity, negative = inhibition [3] -5.41% | Potency [4] > 20.6 µM

C/C(=C\C(=O)O)CC(=O)O
inactive: activity change, negative = inhibition [1] -2.96% | activity change, negative = inhibition [2] -2% | activity, negative = inhibition [3] 7.83% | Potency [4] > 20.6 µM

C=CCN1C(=O)CC(C(=O)NC)SC1=Nc1ccc(C(=O)OCC)cc1 (configuration not stated)
inactive: activity change, negative = inhibition [1] -3.69% | activity change, negative = inhibition [2] 16.7% | activity, negative = inhibition [3] -3.3% | Potency [4] > 20.6 µM

O=C(O)CC(C(=O)OCC1CCCO1)N1CCOCC1 (configuration not stated)
inactive: activity change, negative = inhibition [1] 9.13% | activity change, negative = inhibition [2] -2.84% | activity, negative = inhibition [3] -0.575% | Potency [4] > 20.6 µM

Cc1nc(SCC(N)=O)[nH]c(=O)c1Cc1ccc(OC(C)C)cc1
inactive: activity change, negative = inhibition [1] 12% | activity change, negative = inhibition [2] 1.93% | activity, negative = inhibition [3] 8.12% | Potency [4] > 20.6 µM

CCN(CC)CCN1C(=O)C(=O)/C(=C(/O)c2c(C)[nH]c(C(=O)OC)c2C)C1c1cccc(OC)c1 (configuration not stated)
inactive: activity change, negative = inhibition [1] 1.88% | activity change, negative = inhibition [2] 3.77% | activity, negative = inhibition [3] 5.49% | Potency [4] > 20.6 µM

CCC(NC(=O)Nc1nccs1)(C(F)(F)F)C(F)(F)F
inactive: activity change, negative = inhibition [1] -2.44% | activity change, negative = inhibition [2] -12.7% | activity, negative = inhibition [3] -6.36% | Potency [4] > 20.6 µM

CCOC(=O)CNC(=O)CNC(=O)c1ccc(OCC(C)C)cc1
inactive: activity change, negative = inhibition [1] -5.66% | activity change, negative = inhibition [2] 8.09% | activity, negative = inhibition [3] -1.49% | Potency [4] > 20.6 µM

Cc1cc(=O)oc2ccc(OCC(=O)N3CCc4ccccc43)cc12
inactive: activity change, negative = inhibition [1] 2.4% | activity change, negative = inhibition [2] -12% | activity, negative = inhibition [3] 11.2% | Potency [4] > 20.6 µM

CCN(CC)CCCC1(CN)OCCc2ccccc21 (configuration not stated)
inactive: activity change, negative = inhibition [1] 19.8% | activity change, negative = inhibition [2] -16.2% | activity, negative = inhibition [3] 8.19% | Potency [4] > 20.6 µM

COc1ccc(CCn2c(=N)c(C#N)cc3c(=O)n4ccccc4nc32)cc1
inactive: activity change, negative = inhibition [1] -1.65% | activity change, negative = inhibition [2] -0.836% | activity, negative = inhibition [3] 3.03% | Potency [4] > 20.6 µM

CCOC(=O)c1c(CN2CCCCC2)oc2ccc(OC)cc12
inactive: activity change, negative = inhibition [1] 21.2% | activity change, negative = inhibition [2] 14.1% | activity, negative = inhibition [3] 0.706% | Potency [4] > 20.6 µM

O=c1cc(O)nc2n1CCCS2
inactive: activity change, negative = inhibition [1] 5% | activity change, negative = inhibition [2] -0.525% | activity, negative = inhibition [3] -1.13% | Potency [4] > 20.6 µM

Cc1oc2nc(SCCCC(=O)NCCCO)nc(N)c2c1C
inactive: activity change, negative = inhibition [1] -11.8% | activity change, negative = inhibition [2] 15.2% | activity, negative = inhibition [3] 4.84% | Potency [4] > 20.6 µM

CCOC(=O)c1[nH]c2ccccc2c1N=CN(CC)CC
inactive: activity change, negative = inhibition [1] 9.2% | activity change, negative = inhibition [2] -19.2% | activity, negative = inhibition [3] -2.38% | Potency [4] > 20.6 µM
